# In PubChem BioAssay (NCATS):
# Where “and” joins values, the source holds several entries; their conditions need not be identical. Equal values may be shown once. Unmarked numbers belong to inactive results. Results filed as inconclusive are left out. Calls of active or inactive are those of the source. Unless noted, the call rests on the fitted dose curve; in most records, active means well fitted curve in the direction sought with a large enough effect; inconclusive means small, poorly fitted or top-dose-only effect, or another doubt; inactive means no such curve, though single readings can be large; an effect the other way counts as inactive or inconclusive.
# Assays:
# [1] = biological target: Cytochrome P450 3A4 (Homo sapiens) (UniProt P08684); experiment: qHTS Assay for Inhibitors and Substrates of Cytochrome P450 3A4 (AID 884); further: potency means the concentration at half of the fitted maximal effect; nearly all actives have a fitted effect of over 50% in size
# Chain of Cytochrome P450 3A4 (Homo sapiens) (P08684 whole entry, looked up): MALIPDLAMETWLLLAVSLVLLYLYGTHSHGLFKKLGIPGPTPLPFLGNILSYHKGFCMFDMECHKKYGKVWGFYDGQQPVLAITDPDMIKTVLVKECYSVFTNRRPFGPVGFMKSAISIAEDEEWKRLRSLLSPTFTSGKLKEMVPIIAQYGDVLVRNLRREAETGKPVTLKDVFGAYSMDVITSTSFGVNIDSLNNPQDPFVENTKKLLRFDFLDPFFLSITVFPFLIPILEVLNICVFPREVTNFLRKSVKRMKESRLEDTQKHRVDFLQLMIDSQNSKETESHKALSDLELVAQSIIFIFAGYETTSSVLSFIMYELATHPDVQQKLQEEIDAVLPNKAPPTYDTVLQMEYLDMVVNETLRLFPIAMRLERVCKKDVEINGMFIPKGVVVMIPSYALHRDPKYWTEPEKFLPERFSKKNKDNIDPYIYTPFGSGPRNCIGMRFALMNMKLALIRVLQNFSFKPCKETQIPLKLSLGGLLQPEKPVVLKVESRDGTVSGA
# Method in brief: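 Luminescent readout of luciferin produced by CYP3A4 (20 nM) dealkylation of Luciferin-PPXE, 25 uM (its KM). NADPH-driven reaction ran 60 min at RT after 10 min compound preincubation; data scaled to 57 uM ketoconazole as 100% inhibition.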
# [2] = biological target: Cytochrome P450 3A4 (Homo sapiens) (UniProt P08684); experiment: qHTS Assay for Activators of Cytochrome P450 3A4 (AID 885); further: nearly all actives have a fitted effect of over 65% in size
# Method in brief: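 Activators are scored by enhanced luminescence from CYP3A4 conversion of luciferin-PPXE (25uM, equal to KM) to luciferin, after 60 min at RT with an NADPH-regenerating system.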
# [3] = Confirmation and Secondary Assay for Modulators of Hemoglobin Beta Chain Splicing at IVS2 654 locus (AID 910);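 further: HeLa cells stably carrying EGFP split by mutant beta-globin IVS2-654 intron; per-well total GFP intensity by laser scanning cytometry after 2-day treatment; % of control where 0% means no effect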
# Method in brief: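 Readout: per-well total peak green fluorescence (488 nm ex, 500–520 nm em) from objects 5–250 µm, reflecting correct splicing of an EGFP-654 reporter. Compounds were applied for 2 days at 37 °C to overnight-plated HeLa EGFP-654 cells; controls were DMSO and 500 nM IVS2-654 PNA.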
# [4] = Confirmation and Secondary Assay for Modulators of Hemoglobin Beta Chain Splicing at IVS2 705 locus (AID 930);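 further: HeLa cells stably expressing the EGFP-705 splicing reporter; GFP fluorescence per well restored by corrected splicing of the IVS2-705 intron in EGFP; series mostly up to about 46 µM; % of control where 0% means no effect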
# Method in brief: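 Assay measures total GFP intensity per well in HeLa EGFP-705 cells after 2 days with compound; mis-splicing normally truncates EGFP, so fluorescence indicates corrected splicing.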
# [5] = biological target: Cytochrome P450 2C19 (Homo sapiens) (UniProt P33261); experiment: qHTS Assay for Inhibitors and Substrates of Cytochrome P450 2C19 (AID 899); further: potency means the concentration at half of the fitted maximal effect; nearly all actives have a fitted effect of over 60% in size
# Chain of Cytochrome P450 2C19 (Homo sapiens) (P33261 whole entry, looked up): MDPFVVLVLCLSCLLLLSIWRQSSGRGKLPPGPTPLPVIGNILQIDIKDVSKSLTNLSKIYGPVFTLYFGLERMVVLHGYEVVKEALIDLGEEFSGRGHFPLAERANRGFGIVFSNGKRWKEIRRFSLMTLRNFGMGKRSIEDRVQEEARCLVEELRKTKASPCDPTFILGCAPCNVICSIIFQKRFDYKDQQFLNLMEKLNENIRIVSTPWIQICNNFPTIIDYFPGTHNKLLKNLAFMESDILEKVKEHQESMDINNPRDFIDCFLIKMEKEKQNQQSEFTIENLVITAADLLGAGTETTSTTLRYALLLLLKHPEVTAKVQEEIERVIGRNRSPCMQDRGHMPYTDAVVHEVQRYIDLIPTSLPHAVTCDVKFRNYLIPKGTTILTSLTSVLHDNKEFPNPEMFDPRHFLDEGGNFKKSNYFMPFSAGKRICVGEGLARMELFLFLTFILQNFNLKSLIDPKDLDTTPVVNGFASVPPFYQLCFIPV
# Method in brief: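 Reactions contain 5nM enzyme, 10uM Luciferin-H EGE (KM) and 50mM KPO4; compound preincubates 10 min at 37C, NADPH regeneration starts turnover for 60 min. Luminescence after detection reagent gives activity.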
# [6] = qHTS Assay for Identification of Small Molecule Agonists for Hypoxia Response Element Signaling Pathway (AID 914; active means well fitted activation curve with a large enough effect in the signal ratio, with a control signal flat, not every such curve was filed as active; the % refers to the signal ratio; further: % of control where 0% means no effect); details: ME-180 (cervical carcinoma) HRE-bla reporter, beta-lactamase ratio, CoCl2, 17 h; active compounds read high
# Method in brief: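 Compounds in a titration series were added to ME-180 reporter cells alongside an EC50 level of CoCl2. After 17 hours, beta-lactamase activity was read as the 460nm/530nm emission ratio of CCF4, giving AC50 values.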
compound,measurement,setting,value
CCC(=O)O[C@H]1C(O[C@@H]2C(C)[C@H](O[C@H]3C[C@@](C)(OC)C(O)C(C)O3)C(C)C(=O)OC(CC)[C@@](C)(O)C(O)[C@H](C)C(=O)C(C)C[C@]2(C)O)OC(C)CC1N(C)C (some centres not stated),Potency,[1],0.631 µM (active)
same,Potency,[2],inactive
same,outcome,[3],inactive
same,outcome,[4],inactive
CCO[C@H](c1cc(OC)cc([N+](=O)[O-])c1OC)[C@H](C)/C=C\CC(=O)OC,Potency,[1],3.98 µM (active)
same,"activity change, positive = activation",[2],-72.1% [at 11.4 µM]
same,Potency,[5],0.398 µM (active)
C#CCCCO/N=C1/C[C@@H](O)[C@@H](O)[C@@H]2[C@@H]3C(=O)N(C4CCCCC4)C(=O)[C@H]3CC[C@@H]12,Potency,[1],3.16 µM (active)
same,"activity change, positive = activation",[2],-78.4% [at 11.4 µM]
same,activation,[6],-13.1%
COC(=O)C[C@@H]1O[C@H]1[C@H](C)[C@@H](OC)C(C)C,Potency,[1],3.98 µM (active)
same,"activity change, positive = activation",[2],-66.6% [at 11.4 µM]
same,Potency,[5],3.98 µM (active)
COc1ccc(/C=C/N(CCc2ccc(OC)c(OC)c2)C(=O)C(F)(F)F)cc1,Potency,[1],2 µM (active)
same,"activity change, positive = activation",[2],-97.3% [at 11.4 µM]
same,Potency,[5],0.0794 µM (active)
COc1ccc(COC(=O)N/N=C2/C[C@@H](O)[C@@H](O)[C@@H]3[C@@H]4C(=O)N(c5cccc(Oc6ccccc6)c5)C(=O)[C@H]4CC[C@H]23)cc1,Potency,[1],3.16 µM (active)
same,"activity change, positive = activation",[2],-68.2% [at 11.4 µM]
same,activation,[6],-10.1%
COc1ccc(O[C@H]2C=C[C@@H](c3ccccc3)O[C@H]2CO/N=C(/C)CCC(=O)OC[C@@H]2O[C@H](c3ccccc3)C=C[C@@H]2Oc2ccc(OC)cc2)cc1,Potency,[1],3.98 µM (active)
same,"activity change, positive = activation",[2],-65.1% [at 11.4 µM]
same,activation,[6],3.42%
COc1cc(OC)c2c(=O)c(-c3ccc4c(c3)OCO4)coc2c1,Potency,[1],6.31 µM (active)
same,Potency,[2],inactive
same,outcome,[3],inactive
same,outcome,[4],inactive
CC(=O)c1c(O)cc(O)cc1O,Potency,[1],3.16 µM (active)
same,Potency,[2],inactive
same,outcome,[3],inactive
same,outcome,[4],inactive
NC(Cc1cnc[nH]1)C(=O)Nc1ccc2ccccc2c1 (configuration not stated),Potency,[1],2.51 µM (active)
same,Potency,[2],inactive
same,outcome,[3],inactive
same,outcome,[4],inactive
CC(=O)OCC1OC(c2ccc3c(c2)OCO3)C=CC1OC(C)=O (configuration not stated),Potency,[1],3.98 µM (active)
same,"activity change, positive = activation",[2],-75.4% [at 11.4 µM]
same,Potency,[5],0.316 µM (active)
COc1c2c(cc3occ(-c4ccc5c(c4)OCO5)c(=O)c13)OC(C)(C)C=C2,Potency,[1],2.51 µM (active)
same,Potency,[2],inactive
same,outcome,[3],inactive
same,outcome,[4],inactive
COc1cccc(-c2cc(=O)c3ccc(OC)cc3o2)c1,Potency,[1],7.94 µM (active)
same,Potency,[2],inactive
same,outcome,[3],inactive
same,outcome,[4],inactive
C=C(C)C(O)/C=C/c1cccc(OC)c1 (configuration not stated),Potency,[1],3.98 µM (active)
same,"activity change, positive = activation",[2],-69.2% [at 11.4 µM]
same,Potency,[5],0.0126 µM (active)
COc1ccc(O[C@H]2C=C[C@@H](c3ccccc3)O[C@H]2COC(=O)CC/C(C)=N/O[C@@H]2O[C@H](COC(C)=O)[C@H](OC(C)=O)[C@H](OC(C)=O)[C@H]2OC(C)=O)cc1,Potency,[1],5.01 µM (active)
same,"activity change, positive = activation",[2],-91.6% [at 11.4 µM]
same,Potency,[5],1.58 µM (active)
Nc1nc2c(ncn2C2OC(COC(=O)c3ccccc3)C(OC(=O)c3ccccc3)C2OC(=O)c2ccccc2)c(=O)[nH]1 (configuration not stated),Potency,[1],3.98 µM (active)
same,Potency,[2],inactive
same,outcome,[3],inactive
same,outcome,[4],inactive
CC(C)=CCc1c(O)cc2occ(-c3ccc4c(c3)OCO4)c(=O)c2c1O,Potency,[1],3.98 µM (active)
same,Potency,[2],inactive
same,outcome,[3],inactive
same,outcome,[4],inactive
C=C1C2CC[C@@]3(C)C(c4ccoc4)OC(=O)C[C@@]13OC1CC(OC(C)=O)C(C)(C)C(CC(=O)OC)[C@@]12C (some centres not stated),Potency,[1],1.26 µM (active)
same,Potency,[2],inactive
same,outcome,[3],inactive
same,outcome,[4],inactive
CC(=O)Oc1c(-c2ccccc2)oc2c(CC=C(C)C)c3c(c(OC(C)=O)c2c1=O)C=CC(C)(C)O3,Potency,[1],10 µM (active)
same,Potency,[2],inactive
same,outcome,[3],inactive
same,outcome,[4],inactive
COc1ccc(O[C@H]2C=C[C@@H](c3ccccc3)O[C@H]2COC(=O)CC/C(C)=N\O[C@@H](C)c2cn([C@H]3COC[C@H]3O)nn2)cc1,Potency,[1],3.98 µM (active)
same,"activity change, positive = activation",[2],-77.3% [at 11.4 µM]
same,Potency,[5],2.51 µM (active)
COc1ccc(O[C@H]2C=C[C@@H](c3ccccc3)O[C@H]2CO/N=C2/[C@H]3O[C@@H]3[C@@H](O)[C@H]3[C@H]2CCn2c(=O)n(-c4ccccc4)c(=O)n23)cc1,Potency,[1],3.16 µM (active)
same,"activity change, positive = activation",[2],-86.5% [at 11.4 µM]
same,Potency,[5],2.51 µM (active)
CCc1cc2c(nc1CC)CCN(CC/C(C)=N/O[C@@H](C)c1cn([C@H](CO)Cc3ccccc3)nn1)C2,Potency,[1],3.16 µM (active) and 3.98 µM (active)
same,"activity change, positive = activation",[2],-78.5% [at 11.4 µM] and -65.5% [at 11.4 µM]
same,activation,[6],-4.74%
C/C=C/OC(=O)NC(c1ccccc1)[C@@]1(C(=O)OCC)CCCC1=O (some centres not stated),Potency,[1],0.0158 µM (active)
same,"activity change, positive = activation",[2],-71.4% [at 11.4 µM]
same,Potency,[5],0.0251 µM (active)
COc1cccc([C@@H]2Oc3ccc(OC)cc3/C(=N/OC[C@@H](O)COCc3ccco3)[C@@H]2O)c1,Potency,[1],3.16 µM (active)
same,"activity change, positive = activation",[2],-84.1% [at 11.4 µM]
same,Potency,[5],1.58 µM (active)
